In all, about 310,000 compounds went through this assay and about 2,200 (0.71%) showed an effect of 50% or more. Effects have a minus sign here. The sample as a whole holds a higher share of strong results than the screen did.
Each compound was assayed against human ether-à-go-go-related gene (hERG) potassium channel (human, UniProt Q12809) (assay: primary screen, population patch clamp on CHO cells stably expressing hERG; higher = less effect of the substance).
Chain of human ether-à-go-go-related gene (hERG) potassium channel (Q12809 whole entry, looked up): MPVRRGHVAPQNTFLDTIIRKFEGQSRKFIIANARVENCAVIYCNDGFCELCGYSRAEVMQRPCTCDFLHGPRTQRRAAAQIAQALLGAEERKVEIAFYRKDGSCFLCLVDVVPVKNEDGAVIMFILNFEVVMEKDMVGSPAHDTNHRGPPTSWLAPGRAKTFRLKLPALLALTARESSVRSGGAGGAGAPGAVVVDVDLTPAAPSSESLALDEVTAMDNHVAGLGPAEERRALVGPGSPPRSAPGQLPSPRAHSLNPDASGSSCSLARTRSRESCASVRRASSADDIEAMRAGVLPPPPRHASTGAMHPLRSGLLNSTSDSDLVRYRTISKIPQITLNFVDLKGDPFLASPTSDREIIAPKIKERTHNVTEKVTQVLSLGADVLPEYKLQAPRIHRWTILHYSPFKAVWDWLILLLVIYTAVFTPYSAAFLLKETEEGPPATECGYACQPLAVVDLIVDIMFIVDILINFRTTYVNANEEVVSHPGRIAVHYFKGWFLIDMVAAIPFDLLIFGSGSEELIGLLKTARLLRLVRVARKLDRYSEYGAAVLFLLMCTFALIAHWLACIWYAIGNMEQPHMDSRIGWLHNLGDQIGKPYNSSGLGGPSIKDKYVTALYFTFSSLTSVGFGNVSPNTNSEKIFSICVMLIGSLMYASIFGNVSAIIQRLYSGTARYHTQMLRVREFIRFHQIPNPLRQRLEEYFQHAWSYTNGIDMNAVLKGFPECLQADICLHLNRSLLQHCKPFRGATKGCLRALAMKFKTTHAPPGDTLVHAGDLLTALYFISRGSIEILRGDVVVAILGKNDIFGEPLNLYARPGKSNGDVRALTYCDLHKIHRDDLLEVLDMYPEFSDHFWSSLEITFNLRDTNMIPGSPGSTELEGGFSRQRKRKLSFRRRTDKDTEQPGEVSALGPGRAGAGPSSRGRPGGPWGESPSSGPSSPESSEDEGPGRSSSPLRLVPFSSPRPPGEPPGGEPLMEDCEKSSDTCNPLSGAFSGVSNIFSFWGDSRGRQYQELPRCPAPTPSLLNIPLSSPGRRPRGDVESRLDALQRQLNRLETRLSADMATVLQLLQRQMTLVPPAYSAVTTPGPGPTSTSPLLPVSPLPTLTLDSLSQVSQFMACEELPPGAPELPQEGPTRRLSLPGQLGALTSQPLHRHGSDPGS

SMILES | hERG current change (%, negative = inhibition) at 1uM
COCCCN1C(=O)C(=O)/C(=C(/O)c2ccc(S(=O)(=O)N3CCCCC3)cc2)C1c1cccc(OC)c1 (stereo not shown) | 2.22%
O=C1CC2(CCN(C(=O)c3ccc(Br)cc3)CC2)Oc2ccccc21 | -30.8%
Cl.OC(CN1C2=NCCCN2c2ccccc21)c1ccc2c(c1)OCO2 (stereo not shown) | -68.6%
NC(=O)c1cc(S(=O)(=O)N2CCN(c3ccc([N+](=O)[O-])cc3)CC2)cs1 | -59.3%
CC(=O)Nc1cccc(NC(=O)CSc2nccn2Cc2ccccc2)c1 | 14.4%
Cc1ccccc1CC1(CO)CCCN(C(=O)c2ccccc2Cl)C1 (stereo not shown) | -70.4%
C/C(CC(=O)Nc1ccc(F)cc1)=N\NC(=O)Cc1csc(N)n1 | 16.1%
COc1ccc(O)c(C(=O)c2cc(C#N)c(=O)n(Cc3ccccc3)c2)c1 | 8.35%
O=C(CSc1nnc(COc2ccc(Cl)cc2)o1)NC1CCCCC1 | -2.69%
COc1ccc(/C=C/C(=O)NCCOc2ccc(C)cc2)cc1 | 10.5%
CCS(=O)(=O)N1CCN(S(=O)(=O)c2ccc3ccccc3c2)CC1 | 13%
COc1ccc(CN2CCNC(=O)C2CC(=O)N(C)CCC2CCOCC2)cc1OC (stereo not shown) | 13.7%
COc1ccc(-c2nsc(SCC(=O)Nc3ccc4c(c3)OCO4)n2)cc1 | 15%
COc1cc(C(=S)N2CCOCC2)ccc1OC(=O)c1ccc([N+](=O)[O-])cc1[N+](=O)[O-] | 15.5%
COc1ccccc1C(=O)Nc1ccnn1C1CCN(C)CC1 | 4.47%
O=C1N(Cc2cccc(Cl)c2)C[C@@H]2C[C@@H](c3cccn3-c3nccs3)N3CCC[C@@]123 | -19.2%

SMILES | hERG current change (%, negative = inhibition) at 1uM
Cc1ccc(OCC(=O)Nc2ccc3c(c2)nc(CCN2CCCCC2)n3C)cc1 | -60%
Cc1ccc(C)c(OCC(O)CN2CCC(Cc3ccccc3)CC2)c1.Cl (stereo not shown) | -43.1%
COc1ccc(C(CCNCc2ccc(N(C)C)cc2)c2ccccc2)cc1 (stereo not shown) | -56.4%
Cc1ccc(Cc2ccc(C(=O)NNC(N)=S)o2)cc1 | 3.74%
O=C(CCc1nnc(-c2ccccc2)o1)NCc1cc(F)ccc1F | 0.576%
O=C(NCCN1CCOCC1)c1cc2c(=O)n3ccccc3nc2n1Cc1ccccc1 | 8.53%
CCN(CC)CCCNC(=O)c1nn(-c2cccc(OC)c2)c(=O)c2ccccc12 | -66.9%
CN(C)CCSCc1nnc2n1-c1ccc(Cl)cc1C(c1ccccc1Cl)=NC2.c1ccccc1 | -51.9%
COc1ccc(Cl)cc1Nc1nc(-c2sc(NC(=O)CC(C)C)nc2C)cs1 | 11.1%
COC(=O)C1(C)Cc2cc(OC(C)=O)c(OC(C)=O)cc2N1 (stereo not shown) | 11.7%
O=C1c2ccccc2C(=O)N1Cc1cccnc1 | 15.6%
C/C(=N\O)c1ccc2c(c1)OCCO2 | 12.6%
COCCC(=O)N1CCC(Oc2ccc(C(=O)N(C)CCCC3CCCC3)cc2)CC1 | -1.26%
Cc1cc(C(=O)NC2CCCc3c2cnn3-c2ccc(C)c(C)c2)no1 (stereo not shown) | 1.86%
COc1ccc(CCNCc2cc3ccc(C)cc3[nH]c2=O)cc1OC | -53.5%

Reference: article PMC4336329 (PLoS ONE, 2015)
